# Experimental data taken from PubChem BioAssay AID1159580 (chemical genetic matrix, 2015).
# Hit rate of the full screen: of about 5,500 compounds, about 2,000 (36%) were called active. Roughly 18% stayed inconclusive and do not appear here. The list shows a part of the results. A number with no mark means an inactive call. No stated cut-off is given here; in the data, active means normalized growth mostly below about 0.91 (no sharp cut-off); inconclusive means no clear call, values can overlap the other calls; inactive means mostly above about 0.92.
# Assay: chemical genetic growth profiling, strain panel (AID 1159580);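 further: tested at 20 µM; growth read once vehicle control cultures reached saturation at 30 °C; 1 = growth at the plate median or of vehicle wells; lower values mean less growth of the strain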
# Conditions: growth OD
# [1] = S. cerevisiae deletion strains, locus YAL013W, strain DEP1, hits give low values
# [2] = S. cerevisiae deletion strains, locus YBR229C, strain ROT2, hits give low values
# [3] = S. cerevisiae deletion strains, locus YDL101C, strain DUN1, hits give low values
# [4] = S. cerevisiae deletion strains, locus YDR150W, strain NUM1, hits give low values
# [5] = S. cerevisiae deletion strains, locus YEL061C, strain CIN8, hits give low values
# [6] = S. cerevisiae deletion strains, locus YGR078C, strain PAC10, hits give low values
# [7] = S. cerevisiae deletion strains, locus YHR030C, strain SLT2, hits give low values
# [8] = S. cerevisiae deletion strains, locus YHR087W, strain rtc3, hits give low values
# [9] = S. cerevisiae deletion strains, locus YJL187C, strain SWE1, hits give low values
# [10] = S. cerevisiae deletion strains, locus YJR043C, strain POL32, hits give low values
# [11] = S. cerevisiae deletion strains, locus YJR075W, strain HOC1, hits give low values
# [12] = S. cerevisiae deletion strains, locus YLR039C, strain RIC1, hits give low values
# [13] = S. cerevisiae deletion strains, locus YLR058C, strain SHM2 (second series), hits give low values
# [14] = S. cerevisiae deletion strains, locus YLR085C, strain ARP6, hits give low values
# [15] = S. cerevisiae deletion strains, locus YLR262C, strain YPT6, hits give low values
# [16] = S. cerevisiae deletion strains, locus YML094W, strain GIM5, hits give low values
# [17] = S. cerevisiae deletion strains, locus YMR219W, strain ESC1, hits give low values
# [18] = S. cerevisiae deletion strains, locus YMR263W, strain SAP30, hits give low values
# [19] = S. cerevisiae deletion strains, locus YMR307W, strain GAS1, hits give low values
# [20] = S. cerevisiae deletion strains, locus YNL153C, strain GIM3, hits give low values
# [21] = S. cerevisiae deletion strains, locus YNL298W, strain CLA4 (second series), hits give low values
# [22] = S. cerevisiae deletion strains, locus YNL322C, strain KRE1, hits give low values
# [23] = S. cerevisiae deletion strains, locus YNR030W, strain Alg12, hits give low values
# [24] = S. cerevisiae deletion strains, locus YPL055C, strain LGE1, hits give low values
# [25] = S. cerevisiae deletion strains, locus YPL241C, strain CIN2, hits give low values
# [26] = S. cerevisiae deletion strains, locus YPR135W, strain CTF4, hits give low values
smiles,measurement,setting,value
CCCc1cc(C(=O)Nc2ccc(N(CC)CC)cc2)nn1-c1ccccc1,normalized growth,[1],0.98
same,normalized growth,[2],0.983
same,normalized growth,[3],0.981
same,normalized growth,"S. cerevisiae deletion strains, locus YDL134C, strain PPH21, hits give low values",0.873 (active)
same,normalized growth,[4],0.966
same,normalized growth,[5],0.895 (active)
same,normalized growth,[6],0.975
same,normalized growth,[7],0.276 (active)
same,normalized growth,[8],0.981
same,normalized growth,[9],0.991
same,normalized growth,[10],0.973
same,normalized growth,[11],0.967
same,normalized growth,"S. cerevisiae deletion strains, locus YKL190W, strain CNB1, hits give low values",0.96
same,normalized growth,[12],1
same,normalized growth,[13],0.982
same,normalized growth,[14],0.813
same,normalized growth,[15],0.915
same,normalized growth,[16],0.911
same,normalized growth,[17],0.999
same,normalized growth,[18],0.991
same,normalized growth,[19],0.275 (active)
same,normalized growth,[20],0.987
same,normalized growth,[21],0.884
same,normalized growth,[22],0.991
same,normalized growth,[23],0.89
same,normalized growth,"S. cerevisiae deletion strains, locus YOL006C, strain TOP1, hits give low values",0.626 (active)
same,normalized growth,[24],0.973
same,normalized growth,[25],0.92
same,normalized growth,[26],0.718
same,normalized growth,"S. cerevisiae strains, strain wild type, hits give low values",0.922
C(=NC(N=Cc1ccccc1)c1ccccc1)c1ccccc1 (centres undefined),normalized growth,"S. cerevisiae deletion strains, locus YAR019C, strain CDC15, hits give low values",0.983
same,normalized growth,"S. cerevisiae deletion strains, locus YBL105C, strain PKC1, hits give low values",0.991
same,normalized growth,"S. cerevisiae deletion strains, locus YBR135W, strain CKS1, hits give low values",0.986
same,normalized growth,"S. cerevisiae deletion strains, locus YBR136W, strain MEC1, hits give low values",0.977
same,normalized growth,"S. cerevisiae deletion strains, locus YBR160W, strain CDC28, hits give low values",0.989
same,normalized growth,"S. cerevisiae deletion strains, locus YDL017W, strain CDC7, hits give low values",0.99
same,normalized growth,"S. cerevisiae deletion strains, locus YDL028C, strain MPS1, hits give low values",0.984
same,normalized growth,[3],0.994
same,normalized growth,"S. cerevisiae deletion strains, locus YDL108W, strain KIN28, hits give low values",0.976
same,normalized growth,"S. cerevisiae deletion strains, locus YDL132W, strain cdc53, hits give low values",0.992
same,normalized growth,"S. cerevisiae deletion strains, locus YDL214C, strain PRR2, hits give low values",0.956
same,normalized growth,"S. cerevisiae deletion strains, locus YDR052C, strain DBF4, hits give low values",0.989
same,normalized growth,"S. cerevisiae deletion strains, locus YDR054C, strain cdc34, hits give low values",0.991
same,normalized growth,"S. cerevisiae deletion strains, locus YDR226W, strain ADK1, hits give low values",0.992
same,normalized growth,"S. cerevisiae deletion strains, locus YDR477W, strain SNF1, hits give low values",0.963
same,normalized growth,"S. cerevisiae deletion strains, locus YER123W, strain YCK3, hits give low values",0.937
same,normalized growth,"S. cerevisiae deletion strains, locus YER133W, strain GLC7, hits give low values",0.971
same,normalized growth,"S. cerevisiae deletion strains, locus YFL009W, strain cdc4, hits give low values",0.992
same,normalized growth,"S. cerevisiae deletion strains, locus YFL029C, strain CAK1, hits give low values",0.981
same,normalized growth,"S. cerevisiae deletion strains, locus YFR003C, strain YPI1, hits give low values",0.989
same,normalized growth,"S. cerevisiae deletion strains, locus YFR019W, strain FAB1, hits give low values",0.962
same,normalized growth,"S. cerevisiae deletion strains, locus YFR028C, strain CDC14, hits give low values",0.995
same,normalized growth,"S. cerevisiae deletion strains, locus YGR040W, strain KSS1, hits give low values",0.958
same,normalized growth,"S. cerevisiae deletion strains, locus YGR052W, strain FMP48, hits give low values",1.03
same,normalized growth,"S. cerevisiae deletion strains, locus YGR092W, strain DBF2, hits give low values",0.974
same,normalized growth,[7],0.919
same,normalized growth,"S. cerevisiae deletion strains, locus YHR079C, strain IRE1, hits give low values",0.934
same,normalized growth,"S. cerevisiae deletion strains, locus YHR082C, strain KSP1, hits give low values",0.986
same,normalized growth,"S. cerevisiae deletion strains, locus YHR205W, strain SCH9, hits give low values",0.894
same,normalized growth,"S. cerevisiae deletion strains, locus YIL147C, strain SLN1, hits give low values",0.984
same,normalized growth,"S. cerevisiae deletion strains, locus YJL095W, strain BCK1, hits give low values",0.918
same,normalized growth,"S. cerevisiae deletion strains, locus YJL128C, strain PBS2, hits give low values",0.961
same,normalized growth,"S. cerevisiae deletion strains, locus YJL157C, strain FAR1, hits give low values",0.977
same,normalized growth,"S. cerevisiae deletion strains, locus YJR016C, strain ILV3, hits give low values",0.997
same,normalized growth,"S. cerevisiae deletion strains, locus YJR066W, strain TOR1 (second series), hits give low values",0.937
same,normalized growth,"S. cerevisiae deletion strains, locus YJR066W, strain TOR1, hits give low values",0.973
same,normalized growth,"S. cerevisiae deletion strains, locus YKL048C, strain ELM1, hits give low values",0.957
same,normalized growth,"S. cerevisiae deletion strains, locus YKL067W, strain YNK1, hits give low values",0.956
same,normalized growth,"S. cerevisiae deletion strains, locus YKL101W, strain HSL1, hits give low values",0.941
same,normalized growth,"S. cerevisiae deletion strains, locus YKL193C, strain SDS22, hits give low values",0.995
same,normalized growth,"S. cerevisiae deletion strains, locus YKL203C, strain TOR2, hits give low values",1.02
same,normalized growth,"S. cerevisiae deletion strains, locus YLR113W, strain HOG1, hits give low values",0.856 (active)
same,normalized growth,"S. cerevisiae deletion strains, locus YLR133W, strain CKI1, hits give low values",0.958
same,normalized growth,"S. cerevisiae deletion strains, locus YLR403W, strain SFP1, hits give low values",0.945
same,normalized growth,"S. cerevisiae deletion strains, locus YML070W, strain DAK1, hits give low values",0.947
same,normalized growth,"S. cerevisiae deletion strains, locus YMR001C, strain CDC5, hits give low values",0.995
same,normalized growth,"S. cerevisiae deletion strains, locus YMR205C, strain PFK2 (second series), hits give low values",0.953
same,normalized growth,"S. cerevisiae deletion strains, locus YMR277W, strain FCP1, hits give low values",0.998
same,normalized growth,"S. cerevisiae deletion strains, locus YNL006W, strain LST8, hits give low values",0.994
same,normalized growth,"S. cerevisiae deletion strains, locus YNL020C, strain ARK1, hits give low values",0.966
same,normalized growth,"S. cerevisiae deletion strains, locus YNL161W, strain CBK1, hits give low values",0.992
same,normalized growth,"S. cerevisiae deletion strains, locus YNL183C, strain NPR1, hits give low values",0.946
same,normalized growth,"S. cerevisiae deletion strains, locus YNL207W, strain RIO2, hits give low values",0.983
same,normalized growth,"S. cerevisiae deletion strains, locus YNL222W, strain SSU72, hits give low values",0.99
same,normalized growth,"S. cerevisiae deletion strains, locus YNL307C, strain MCK1 (second series), hits give low values",0.964
same,normalized growth,"S. cerevisiae deletion strains, locus YOL078W, strain AVO1, hits give low values",0.992
same,normalized growth,"S. cerevisiae deletion strains, locus YOL136C, strain PFK27, hits give low values",0.968
same,normalized growth,"S. cerevisiae deletion strains, locus YOR061W, strain CKA2, hits give low values",0.942
same,normalized growth,"S. cerevisiae deletion strains, locus YOR119C, strain RIO1, hits give low values",0.972
same,normalized growth,"S. cerevisiae deletion strains, locus YOR231W, strain MKK1, hits give low values",0.911
same,normalized growth,"S. cerevisiae deletion strains, locus YOR329C, strain SCD5, hits give low values",0.989
same,normalized growth,"S. cerevisiae deletion strains, locus YPL031C, strain PHO85, hits give low values",0.962
same,normalized growth,"S. cerevisiae deletion strains, locus YPL153C, strain RAD53, hits give low values",0.955
same,normalized growth,"S. cerevisiae deletion strains, locus YPL204W, strain HRR25, hits give low values",0.976
same,normalized growth,"S. cerevisiae deletion strains, locus YPL209C, strain IPL1, hits give low values",0.99
same,normalized growth,"S. cerevisiae deletion strains, locus YPL256C, strain CLN2, hits give low values",0.913
same,normalized growth,"S. cerevisiae deletion strains, locus YPR025C, strain CCL1, hits give low values",0.991
same,normalized growth,"S. cerevisiae deletion strains, locus YPR106W, strain ISR1, hits give low values",0.99
same,normalized growth,"S. cerevisiae deletion strains, locus YPR111W, strain DBF20, hits give low values",0.985
same,normalized growth,"S. cerevisiae deletion strains, strain NNK1, hits give low values",0.981
same,normalized growth,"S. cerevisiae deletion strains, strain TSCII, hits give low values",0.991
O=C(NC(c1ccccc1)C(N=Cc1ccccc1)c1ccccc1)c1ccccc1 (centres undefined),normalized growth,[1],1
same,normalized growth,[2],1.02
same,normalized growth,"S. cerevisiae deletion strains, locus YCL061C, strain MRC1, hits give low values",1.02
same,normalized growth,[3],1
same,normalized growth,[4],0.959
same,normalized growth,[5],1.03
same,normalized growth,[6],1.01
same,normalized growth,"S. cerevisiae deletion strains, locus YGR229C, strain SMI1, hits give low values",1.02
same,normalized growth,[7],1.05
same,normalized growth,[8],1
same,normalized growth,[9],1.02
same,normalized growth,[10],1.02
same,normalized growth,[11],1.01
same,normalized growth,[12],1.04
same,normalized growth,[13],1.03
same,normalized growth,[14],1.03
same,normalized growth,[15],1.1
same,normalized growth,[16],1.01
same,normalized growth,[17],1.01
same,normalized growth,[18],0.978
same,normalized growth,[19],0.999
same,normalized growth,[20],0.998
same,normalized growth,[21],1.05
same,normalized growth,[22],1
same,normalized growth,[23],1.02
same,normalized growth,[24],0.917
same,normalized growth,[25],1.01
same,normalized growth,[26],1.01
